Counter-ions that a name gives are not always drawn.

The assay concerns NCI-H1688. The experiment in a line: inhibition of cell viability relative to untreated control (fraction); higher = stronger growth inhibition, active = 0.5 or more. Conditions: 30 µM; 24 h. In short, it runs like this:
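Viability of NCI-H1688 small cell lung cancer cells was assessed with Cell Counting Kit-8 by absorbance at 450 nm, in triplicate, after a 24 h exposure to a natural compound library (TargetMol) at 30 µM at 37°C and 5% CO2. The cells had been seeded at 3 × 10^3 cells/well in 96-well plates 24 h before treatment. Inhibition of cell viability is reported as a fraction, derived from viability normalised against untreated cells.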
On to `COc1cc2c(c(OC)c1OC)-c1c(cc(OC)c(OC)c1OC)CC(C)C(C)C2` (stereo not given) [Schizandrin A], for which the “inhibition of cell viability” value is -0.0474 (inactive).

Turning to `CC[C@H](C)[C@H](N)C(=O)O` [isoleucine], the “inhibition of cell viability” value was -0.178 (inactive).

Turning to `C=C[C@H]1CN2CC[C@H]1C[C@H]2[C@H](O)c1ccnc2ccc(OC)cc12` [Quinine], the “inhibition of cell viability” value was 0.162 (inactive).

On to `CC(=O)N[C@H]1[C@H]([C@H](O)[C@H](O)CO)OC(O)(C(=O)O)C[C@@H]1O` (stereo not given in full) [N-Acetylneuraminic acid], for which the “inhibition of cell viability” value is -0.0072 (inactive). As for `C[C@@H]1CC[C@]2(C(=O)O[C@@H]3O[C@H](CO)[C@@H](O)[C@H](O)[C@H]3O)CC[C@]3(C)C(=CC[C@@H]4[C@@]5(C)CC[C@H](O)[C@@](C)(CO)[C@@H]5CC[C@]43C)[C@@H]2[C@]1(C)O` [Pedunculoside], the figure is 0.134 (inactive).

As for `CC1CCC(C(C)C)C(O)C1` (racemic) [DL-Menthol], the “inhibition of cell viability” value was 0.0236 (inactive).

For the compound `O=Cc1ccc(O)c(O)c1` [Protocatechualdehyde], the “inhibition of cell viability” value is 0.314 (inactive). Regarding `C=C[C@H]1CN2CC[C@H]1C[C@@H]2[C@@H](O)c1ccnc2ccc(OC)cc12` [Quinidine hydrochloride], the “inhibition of cell viability” value was -0.217 (inactive). With `COc1cc2c(cc1OC)[C@@H]1Cc3ccc(OC)c(OC)c3CN1CC2` [Rotundine, TETRAHYDROPALMATINE HYDROCHLORIDE], the “inhibition of cell viability” value is -0.254 (inactive). As to `COC(=O)CC[C@@H](C)[C@H]1CC[C@H]2[C@@H]3[C@H](O)C[C@@H]4C[C@H](O)CC[C@]4(C)[C@H]3C[C@H](O)[C@]12C` [Methyl Cholate], the “inhibition of cell viability” value was 0.013 (inactive). Under `C=C1C(=O)O[C@@H]2/C=C(\C)CC/C=C(\C)CC[C@@H]12` [Costunolide] stands 0.333 (inactive).

As for `COc1cc2c(cc1O)[C@@H](Cc1ccc(O)c(Oc3ccc(C[C@@H]4c5cc(OC)c(OC)cc5CCN4C)cc3)c1)N(C)CC2` [Daurisoline], the “inhibition of cell viability” value was 0.977 (active). Under `CC(=O)O[C@H]1C[C@@]2(C)[C@@H](C[C@@H](O)[C@H]3[C@@]4(C)CC[C@@H](O)[C@@H](C)[C@@H]4CC[C@@]32C)/C1=C(\CCC=C(C)C)C(=O)O` [Fusidine] stands -0.0194 (inactive). As for `COc1ccc2cc1Oc1ccc(cc1)C[C@H]1c3cc(c(OC)cc3CCN1C)Oc1c(O)c(OC)cc3c1[C@H](C2)N(C)CC3` [(+)-Fangchinoline], the figure is 0.984 (active); as for `C=C(C)[C@@H]1CC[C@]2(C)CC[C@]3(C)[C@H](CC[C@@H]4[C@@]5(C)CC[C@H](O)C(C)(C)[C@@H]5CC[C@]43C)[C@@H]12` [Lupeol], 0.287 (inactive). As for `C[C@@H]1O[C@@H](O[C@@H]2[C@@H](O)[C@H](OCCc3ccc(O)c(O)c3)O[C@H](CO)[C@H]2OC(=O)/C=C/c2ccc(O)c(O)c2)[C@H](O)[C@H](O)[C@H]1O` [Verbascoside], the figure is 0.0855 (inactive); as for `COc1ccc2cc3[n+](cc2c1OC)CCc1cc2c(cc1-3)OCO2` [Berberine hydrochloride], -0.108 (inactive); as for `O=C1O[C@H]([C@@H](O)CO)C(O)=C1OP(=O)(O)O` [Sodium L-ascorbyl-2-phosphate], 0.0357 (inactive). Consider `OCC1OC(OC2C(CO)OC(O)C(O)C2O)C(O)C(O)C1O` [D-Cellobiose], for which the “inhibition of cell viability” value was -0.12 (inactive). Under `COC(=O)[C@H]1[C@H]2C[C@@H]3c4[nH]c5cc(OC)ccc5c4CCN3C[C@H]2C[C@@H](OC(=O)c2cc(OC)c(OC)c(OC)c2)[C@@H]1OC` [Reserpine] stands 0.981 (active); under `C[C@H](CCC(=O)O)[C@H]1CC[C@H]2[C@@H]3CC[C@@H]4C[C@H](O)CC[C@]4(C)[C@H]3C[C@H](O)[C@]12C` [Deoxycholic acid], -0.113 (inactive). Consider `CC(C)(O)CC[C@@H](O)[C@](C)(O)[C@H]1CC[C@@]2(O)C3=CC(=O)[C@@H]4C[C@@H](O)[C@@H](O)C[C@]4(C)[C@H]3CC[C@]12C` [Ecdysterone], for which the “inhibition of cell viability” value was -0.0294 (inactive). Under `COc1c2occc2cc2ccc(=O)oc12` [8-Methoxypsoralen] stands 0.302 (inactive); under `C=C1C(=O)[C@]23[C@H](CC[C@@H]1[C@@H]2O)[C@]12CO[C@@]3(O)[C@H](O)[C@H]1C(C)(C)CC[C@@H]2O` [Rubescensin A], 0.984 (active). As to `CC(=O)O[C@H]1C(=O)[C@@]2(C)[C@H]([C@H](OC(=O)c3ccccc3)[C@]3(O)C[C@H](OC(=O)[C@H](O)[C@@H](NC(=O)c4ccccc4)c4ccccc4)C(C)=C1C3(C)C)[C@]1(OC(C)=O)CO[C@@H]1C[C@@H]2O` [Paclitaxel], the “inhibition of cell viability” value was 0.555 (active).

The values are drawn from the supplement of paper PMC11634586.
